Our source for the residual activity values is ChEMBL document CHEMBL2218924, “A broad activity screen in support of a chemogenomic map for kinase signalling research and drug discovery” (Biochem J, 2013).

Assay [1] has as its target T1, Mitogen-activated protein kinase 13 (Homo sapiens) (UniProt O15264).
T1 sequence (whole entry): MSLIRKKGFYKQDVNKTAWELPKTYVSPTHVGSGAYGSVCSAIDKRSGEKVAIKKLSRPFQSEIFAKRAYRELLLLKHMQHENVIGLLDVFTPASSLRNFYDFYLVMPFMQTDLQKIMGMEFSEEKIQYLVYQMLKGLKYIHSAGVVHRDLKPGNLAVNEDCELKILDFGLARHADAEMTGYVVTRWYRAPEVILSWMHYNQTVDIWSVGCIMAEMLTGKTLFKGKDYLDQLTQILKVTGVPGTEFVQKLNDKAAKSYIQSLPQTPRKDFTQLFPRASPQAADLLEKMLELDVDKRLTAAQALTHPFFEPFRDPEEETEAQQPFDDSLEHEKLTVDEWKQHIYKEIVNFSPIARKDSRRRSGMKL
The following applies: at 1 µM.

The target of assay [2] is T2, Serine/threonine-protein kinase Sgk2 (Homo sapiens) (UniProt Q9HBY8).
T2 sequence (whole entry): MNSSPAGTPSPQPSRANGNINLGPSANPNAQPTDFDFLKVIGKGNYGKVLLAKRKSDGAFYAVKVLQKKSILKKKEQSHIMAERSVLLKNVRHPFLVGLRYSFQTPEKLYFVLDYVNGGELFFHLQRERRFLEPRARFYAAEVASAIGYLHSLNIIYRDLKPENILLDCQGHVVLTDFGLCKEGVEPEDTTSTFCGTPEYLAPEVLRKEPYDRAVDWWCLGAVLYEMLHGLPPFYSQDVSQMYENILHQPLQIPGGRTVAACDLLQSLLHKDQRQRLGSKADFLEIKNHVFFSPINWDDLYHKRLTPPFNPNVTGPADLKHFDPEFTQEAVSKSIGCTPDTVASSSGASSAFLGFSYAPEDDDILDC
The following applies: at 1 µM.

The target of assay [3] is T2, Serine/threonine-protein kinase Sgk2 (Homo sapiens). The following applies: at 10 µM.
Assay [4] has as its target SRSF protein kinase 1 (Homo sapiens) (UniProt Q96SB4). Particulars: at 1 µM.
Assay [5] addresses Serine/threonine-protein kinase 33 (Homo sapiens) (UniProt Q9BYT3). Particulars: at 1 µM.
Assay [6] shares this target. Particulars: at 10 µM.
Assay [7] addresses T3, Serine/threonine-protein kinase Sgk1 (Homo sapiens) (UniProt O00141).
T3 sequence (whole entry): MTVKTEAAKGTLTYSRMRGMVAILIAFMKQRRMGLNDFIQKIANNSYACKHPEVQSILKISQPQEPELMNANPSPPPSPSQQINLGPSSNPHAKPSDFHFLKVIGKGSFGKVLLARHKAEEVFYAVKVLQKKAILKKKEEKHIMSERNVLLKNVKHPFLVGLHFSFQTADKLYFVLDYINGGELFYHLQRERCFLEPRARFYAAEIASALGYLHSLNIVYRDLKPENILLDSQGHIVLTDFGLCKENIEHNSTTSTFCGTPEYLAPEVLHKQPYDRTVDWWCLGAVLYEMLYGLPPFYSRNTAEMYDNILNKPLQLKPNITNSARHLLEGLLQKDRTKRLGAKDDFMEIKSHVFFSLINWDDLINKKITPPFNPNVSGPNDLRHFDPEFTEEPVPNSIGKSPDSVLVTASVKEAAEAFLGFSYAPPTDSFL
Particulars: at 1 µM.

The target of assay [8] is Serine/threonine-protein kinase SIK1 (Homo sapiens) (UniProt P57059). The following applies: at 1 µM.
In assay [9] the target is T1, Mitogen-activated protein kinase 13 (Homo sapiens). The following applies: at 10 µM.
Assay [10] concerns the target T3, Serine/threonine-protein kinase Sgk1 (Homo sapiens). Particulars: at 10 µM.
For assay [11], the target named is Serine/threonine-protein kinase SIK1 (Homo sapiens) (UniProt P57059). Particulars: at 10 µM.
The target of assay [12] is SRSF protein kinase 1 (Homo sapiens) (UniProt Q96SB4). Particulars: at 10 µM.
The target in assay [13] is Tyrosine-protein kinase SYK (Homo sapiens) (UniProt P43405). The following applies: at 1 µM.
Assay [14] concerns the target T4, Serine/threonine-protein kinase Sgk3 (Homo sapiens) (UniProt Q96BR1).
T4 sequence (whole entry): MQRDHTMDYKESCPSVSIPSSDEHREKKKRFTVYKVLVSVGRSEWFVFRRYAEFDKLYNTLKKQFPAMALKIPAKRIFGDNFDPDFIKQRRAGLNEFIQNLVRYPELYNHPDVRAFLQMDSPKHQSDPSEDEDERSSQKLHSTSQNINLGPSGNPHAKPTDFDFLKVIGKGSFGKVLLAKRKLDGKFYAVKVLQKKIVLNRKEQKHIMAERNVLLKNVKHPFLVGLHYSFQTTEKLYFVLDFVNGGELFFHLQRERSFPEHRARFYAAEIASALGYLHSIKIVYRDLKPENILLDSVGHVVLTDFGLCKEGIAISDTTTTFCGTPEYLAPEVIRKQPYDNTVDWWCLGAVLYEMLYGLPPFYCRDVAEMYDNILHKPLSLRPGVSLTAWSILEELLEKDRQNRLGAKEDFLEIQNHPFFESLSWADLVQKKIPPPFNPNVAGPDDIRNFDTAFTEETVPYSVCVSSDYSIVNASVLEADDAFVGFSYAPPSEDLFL
The following applies: at 10 µM.

Assay [15] has as its target Mitogen-activated protein kinase 11 (Homo sapiens) (UniProt Q15759). The following applies: at 10 µM.
In assay [16] the target is SRSF protein kinase 2 (Homo sapiens) (UniProt P78362). The following applies: at 1 µM.
For assay [17] the target is unchanged. The following applies: at 10 µM.
The target of assay [18] is Serine/threonine-protein kinase PLK2 (Homo sapiens) (UniProt Q9NYY3). Particulars: at 1 µM.
Assay [19] shares this target. The following applies: at 10 µM.
In assay [20] the target is Mitogen-activated protein kinase 11 (Homo sapiens) (UniProt Q15759). The following applies: at 1 µM.
Chain of Mitogen-activated protein kinase 11 (Homo sapiens) (Q15759 whole entry): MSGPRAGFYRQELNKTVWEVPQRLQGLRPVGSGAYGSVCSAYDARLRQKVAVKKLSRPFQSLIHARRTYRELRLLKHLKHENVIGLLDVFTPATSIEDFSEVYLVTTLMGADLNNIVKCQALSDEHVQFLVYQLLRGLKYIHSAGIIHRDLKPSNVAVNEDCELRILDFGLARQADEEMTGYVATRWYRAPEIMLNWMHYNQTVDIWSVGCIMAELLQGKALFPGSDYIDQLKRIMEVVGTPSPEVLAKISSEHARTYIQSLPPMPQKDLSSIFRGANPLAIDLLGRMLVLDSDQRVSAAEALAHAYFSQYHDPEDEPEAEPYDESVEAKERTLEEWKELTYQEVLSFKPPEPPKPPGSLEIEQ

Chain of SRSF protein kinase 1 (Homo sapiens) (Q96SB4 whole entry): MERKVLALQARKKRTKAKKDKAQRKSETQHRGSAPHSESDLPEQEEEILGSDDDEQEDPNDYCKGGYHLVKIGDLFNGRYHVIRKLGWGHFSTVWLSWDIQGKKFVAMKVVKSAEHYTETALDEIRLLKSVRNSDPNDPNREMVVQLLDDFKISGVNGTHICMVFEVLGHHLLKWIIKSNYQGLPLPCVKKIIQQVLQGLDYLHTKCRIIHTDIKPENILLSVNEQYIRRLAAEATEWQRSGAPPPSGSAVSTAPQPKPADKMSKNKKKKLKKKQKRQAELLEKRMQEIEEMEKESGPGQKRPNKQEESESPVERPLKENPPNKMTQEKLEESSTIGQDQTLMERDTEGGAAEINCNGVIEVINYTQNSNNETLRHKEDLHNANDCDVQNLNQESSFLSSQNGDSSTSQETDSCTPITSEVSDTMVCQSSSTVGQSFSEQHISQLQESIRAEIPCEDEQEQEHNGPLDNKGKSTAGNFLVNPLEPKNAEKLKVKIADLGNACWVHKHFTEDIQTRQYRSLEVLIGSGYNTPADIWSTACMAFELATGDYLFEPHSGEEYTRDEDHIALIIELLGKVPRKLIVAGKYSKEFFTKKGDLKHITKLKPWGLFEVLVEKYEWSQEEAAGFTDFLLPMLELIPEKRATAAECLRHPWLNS
Chain of Serine/threonine-protein kinase PLK2 (Homo sapiens) (Q9NYY3 whole entry, looked up): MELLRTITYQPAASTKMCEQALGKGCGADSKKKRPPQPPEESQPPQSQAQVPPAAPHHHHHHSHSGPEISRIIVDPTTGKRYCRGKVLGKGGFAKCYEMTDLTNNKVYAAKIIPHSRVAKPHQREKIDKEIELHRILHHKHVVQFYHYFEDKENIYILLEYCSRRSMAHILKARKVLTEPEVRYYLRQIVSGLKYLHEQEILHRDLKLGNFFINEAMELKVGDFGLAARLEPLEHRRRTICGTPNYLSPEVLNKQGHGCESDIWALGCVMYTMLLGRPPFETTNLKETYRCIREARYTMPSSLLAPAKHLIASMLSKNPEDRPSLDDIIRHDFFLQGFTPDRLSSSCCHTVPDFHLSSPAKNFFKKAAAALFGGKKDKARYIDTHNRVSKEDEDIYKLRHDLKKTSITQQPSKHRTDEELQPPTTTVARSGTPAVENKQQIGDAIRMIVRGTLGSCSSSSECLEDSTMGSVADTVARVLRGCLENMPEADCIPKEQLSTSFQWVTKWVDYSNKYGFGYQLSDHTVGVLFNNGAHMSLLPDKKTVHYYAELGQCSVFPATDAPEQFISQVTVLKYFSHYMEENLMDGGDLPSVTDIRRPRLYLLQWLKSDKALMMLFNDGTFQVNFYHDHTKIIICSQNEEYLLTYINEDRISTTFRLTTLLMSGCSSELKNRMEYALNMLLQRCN
Chain of Serine/threonine-protein kinase 33 (Homo sapiens) (Q9BYT3 whole entry, looked up): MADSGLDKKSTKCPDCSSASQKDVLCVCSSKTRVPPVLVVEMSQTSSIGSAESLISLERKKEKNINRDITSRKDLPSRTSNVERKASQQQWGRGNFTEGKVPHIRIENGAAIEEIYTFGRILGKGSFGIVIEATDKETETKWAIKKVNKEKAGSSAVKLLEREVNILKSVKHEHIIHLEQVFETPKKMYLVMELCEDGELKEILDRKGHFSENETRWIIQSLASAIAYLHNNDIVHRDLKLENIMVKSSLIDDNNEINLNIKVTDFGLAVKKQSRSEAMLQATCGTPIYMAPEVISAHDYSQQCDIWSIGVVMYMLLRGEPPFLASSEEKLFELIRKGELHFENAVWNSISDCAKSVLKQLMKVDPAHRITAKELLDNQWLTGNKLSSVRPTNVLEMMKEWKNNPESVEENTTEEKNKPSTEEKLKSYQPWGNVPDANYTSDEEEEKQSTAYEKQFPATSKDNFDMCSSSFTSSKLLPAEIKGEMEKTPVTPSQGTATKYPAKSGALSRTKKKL
Chain of Serine/threonine-protein kinase SIK1 (Homo sapiens) (P57059 whole entry): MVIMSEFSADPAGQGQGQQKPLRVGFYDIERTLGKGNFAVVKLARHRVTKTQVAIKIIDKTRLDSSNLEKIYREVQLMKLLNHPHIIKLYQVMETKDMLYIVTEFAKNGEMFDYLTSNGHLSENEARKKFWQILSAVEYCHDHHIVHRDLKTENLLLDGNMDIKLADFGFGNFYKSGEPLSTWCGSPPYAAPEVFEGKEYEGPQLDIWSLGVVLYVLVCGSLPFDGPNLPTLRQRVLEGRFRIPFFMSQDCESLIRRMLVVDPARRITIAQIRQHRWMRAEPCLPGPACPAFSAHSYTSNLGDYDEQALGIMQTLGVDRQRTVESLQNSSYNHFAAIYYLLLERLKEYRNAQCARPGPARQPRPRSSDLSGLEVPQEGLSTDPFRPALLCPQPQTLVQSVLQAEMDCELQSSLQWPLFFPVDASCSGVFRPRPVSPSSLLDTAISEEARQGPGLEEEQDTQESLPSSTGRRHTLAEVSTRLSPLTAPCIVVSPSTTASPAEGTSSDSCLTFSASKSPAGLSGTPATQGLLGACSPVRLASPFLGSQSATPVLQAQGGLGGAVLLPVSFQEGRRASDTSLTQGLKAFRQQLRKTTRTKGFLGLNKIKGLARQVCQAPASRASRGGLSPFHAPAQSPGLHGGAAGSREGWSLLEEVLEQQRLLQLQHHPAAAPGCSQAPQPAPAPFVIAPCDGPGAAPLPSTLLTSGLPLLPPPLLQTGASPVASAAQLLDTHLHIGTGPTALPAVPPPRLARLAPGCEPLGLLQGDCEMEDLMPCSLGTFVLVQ
Chain of SRSF protein kinase 2 (Homo sapiens) (P78362 whole entry, looked up): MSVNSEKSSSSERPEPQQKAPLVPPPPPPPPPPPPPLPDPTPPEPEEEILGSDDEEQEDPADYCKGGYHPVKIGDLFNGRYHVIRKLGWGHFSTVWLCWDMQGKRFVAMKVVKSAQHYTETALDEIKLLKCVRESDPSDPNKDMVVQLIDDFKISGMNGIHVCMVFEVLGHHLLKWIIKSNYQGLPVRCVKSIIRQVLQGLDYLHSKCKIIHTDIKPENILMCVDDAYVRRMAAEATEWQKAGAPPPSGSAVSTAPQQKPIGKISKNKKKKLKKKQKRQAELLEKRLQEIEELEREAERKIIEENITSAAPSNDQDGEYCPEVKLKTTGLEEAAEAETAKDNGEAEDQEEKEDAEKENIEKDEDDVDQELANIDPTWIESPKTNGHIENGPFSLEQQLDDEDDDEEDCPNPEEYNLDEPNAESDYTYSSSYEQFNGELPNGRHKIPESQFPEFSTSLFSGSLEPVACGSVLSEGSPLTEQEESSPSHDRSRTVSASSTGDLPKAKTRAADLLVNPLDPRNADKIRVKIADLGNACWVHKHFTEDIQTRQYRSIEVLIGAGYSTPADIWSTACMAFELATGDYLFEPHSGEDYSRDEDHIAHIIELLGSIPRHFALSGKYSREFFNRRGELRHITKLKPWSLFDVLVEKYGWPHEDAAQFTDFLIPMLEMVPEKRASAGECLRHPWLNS

Take `Cc1cc(C)c(/C=C2\C(=O)Nc3ccccc32)[nH]1`: the residual activity in assay [1] is 124%; in assay [2] it was 80%; in assay [3] it was 67%; in assay [4] it was 104%; in assay [5], 69%; in [6], 47%.

For the compound `O=S(=O)(c1cccc2cnccc12)N1CCCNCC1`, the residual activity in assay [7] came to 84%; in assay [3] it was 67%; in [8] it was 126%.

`COc1ccc2c(c1)c(C1=C(c3c[nH]c4ccccc34)C(=O)NC1=O)cn2CCCN(C)C`: the residual activity amounted to 100% in assay [9]; 107% in assay [7]; 56% in assay [10]; 80% in assay [2]; 41% in [3]; 77% in [8]. In addition, the residual activity in assay [11] came to 34%; in assay [4], 97%; in assay [12] it was 56%; in assay [5], 71%; in assay [6] it was 22%; in assay [13] it was 113%.

With `N#C/C(=C\c1ccc(O)c(O)c1)C(=O)NCc1ccccc1`, the residual activity turned out to be 125% in assay [1]; 79% in assay [7]; 32% in assay [10]; 61% in [2]; 17% in [3]; 73% in [14]. The residual activity was 88% in assay [8], 1% in assay [11], 100% in assay [4] and 127% in [13].

For the compound `CC(C)c1nn(-c2c(Cl)cccc2Cl)c2nc(Cc3ccc(OCCO)cc3)[nH]c(=O)c12`, the residual activity in [15] worked out at 105%; in assay [9], 59%; in assay [7], 99%; in assay [10], 103%; in assay [2], 97%; in assay [3], 91%. Besides, the residual activity in assay [14] was determined as 81%; in assay [8], 109%; in [11], 61%; in assay [4], 88%; in [12] it was 37%; in assay [16], 83%. Besides, the residual activity is 43% in [17]; 105% in assay [5]; 61% in assay [6]; 100% in assay [18]; 92% in [19]; 101% in [13].

For the compound `CCOc1nc(NC(=O)Cc2cc(OC)ccc2OC)cc(N)c1C#N`, the residual activity came out at 79% in assay [7] and 100% in [10].

Regarding `Nc1nccc(-c2c(-c3ccc(F)cc3)ncn2C2CCNCC2)n1`, the residual activity in assay [14] was 75%; in assay [8], 132%; in assay [11] it was 54%; in [17] it was 70%.

Regarding `O=C1Nc2ccccc2/C1=C\c1c(Cl)[nH]c2ccccc12`, the residual activity in [20] stood at 99%; in assay [3] it was 77%; in assay [14], 79%; in assay [8] it was 120%; in assay [16] it was 100%; in [17], 83%. Further, the residual activity in assay [5] came out at 99%; in assay [6] it was 85%; in assay [18], 99%; in assay [19], 80%.

With `CCCCc1c(-c2ccc(O)cc2)[nH]c2nccnc12`, the residual activity in assay [1] is 98%; in assay [9], 88%; in [2], 92%; in [3] it was 90%; in assay [14], 75%; in assay [8] it was 69%. Also, the residual activity in assay [11] turned out to be 36%; in assay [16] it was 91%; in assay [17], 90%; in assay [5], 99%; in [6], 62%; in assay [18], 100%. Also, the residual activity in [19] came to 86%; in assay [13] it was 50%.

For the compound `COc1ccc(COc2ccc(Cc3cnc(N)nc3N)cc2OC)cc1`, the residual activity in assay [2] came to 108%; in assay [11] it was 111%; in [13], 118%.

Consider `c1ccc(-c2cnc(Nc3ccc(OCCN4CCCC4)cc3)s2)cc1`, for which the residual activity in [1] is 103%; in assay [9] it was 103%; in [8], 53%; in assay [11] it was 10%; in [13] it was 129%.
